Laboratory results from PubChem BioAssay AID1645850 (National Center for Advancing Translational Sciences (NCATS), 2021).
Results filed as inconclusive are left out. The source made the active and inactive calls. The call rests on the fitted dose curve; in most records, active means well fitted curve in the direction sought with a large enough effect in the repeat runs; inconclusive means weak or mixed curves, or another doubt; inactive means no such curve, though single readings can be large or run the other way.

Experiment: Comparison of Janus kinase inhibitors to block the type I interferon pathway in human skeletal muscle cells: CTG Counterscreen
Source text: Assay Submitter (PI): Travis B. Kinder Ph.D.
National Center for Advancing Translational Sciences (NCATS)
The family of Janus kinases (JAK1, JAK2, JAK3, TYK2) mediate signal transduction from cytokine receptors through phosphorylation and activation of intracellular signaling pathways and transcription factors. Small molecule antagonists of JAKs (jakinibs) have been developed with varying selectivity for the use in malignancies and immune regulation. […] We have assayed a library of 48 jakinibs for their ability to inhibit the JAK1/TYK2-dependent type I interferon (IFN) - major histocompatibility complex (MHC) class I pathway in human skeletal muscle cells genome-engineered to fuse a pro-luminescent HiBiT peptide to endogenous MHC class I.
The assay utilized CRISPR/Cas9 genome-engineered immortalized human myoblasts, C25cl48, where a pro-luminescent reporter HiBit was fused to the C-terminus of endogenous MHC class I allele HLA-B*08:01 (HLA-B HiBit myoblasts) (Kinder et al., 2020). […] After 24 hrs of treatment, cells were assayed by CellTiter-Glo Luminescent Cell Viability Assay (Promega) and luminescence measured by a ViewLux 1430 Ultra HTS (Perkin Elmer). […]
7; Detector; 5 sec; Measure luminescence with ViewLux 1430 Ultra HTS (Perkin Elmer). […]

SMILES | outcome
CC(C)(O)/C=C\C(=O)[C@](C)(O)[C@H]1[C@H](O)C[C@]2(C)[C@@H]3CC=C4[C@@H](C=C(O)C(=O)C4(C)C)[C@]3(C)C(=O)C[C@@]12C | inactive
CC1CCCCCC(=O)c2c(O)cc(O)cc2CC(=O)O1 (configuration not stated) | inactive
